From paper PMC4336329 (PLoS ONE, 2015)
Screen size: about 310,000 compounds; about 14,000 (4.5%) showed an effect of 50% or more. The effect is printed as a negative number. Shown is part of a subset that was picked to be rich in strong results.

biological target: human ether-à-go-go-related gene (hERG) potassium channel (human, UniProt Q12809); assay: primary screen, population patch clamp on CHO cells stably expressing hERG; higher = less effect of the substance
Experimental: Briefly, Chinese hamster ovary (CHO) cells stably expressing the hERG channel were dislodged from tissue culture flasks and dispensed into PPC plates. […] During the recording, background leak currents were estimated by a 100 ms step to -80 mV from an initial holding potential of -70 mV and subtracted from the subsequent current measurement. The campaign was conducted in two phases using slight differences in recording protocol. In the first phase, the initial voltage pulse used a 100 ms step to -30 mV from a holding potential of -70 mV, a 2 s conditioning step to +25 mV, and a 2 s test step to -30 mV. During the second phase of the screen, the potential during the conditioning step was raised to +45 mV. In both phases of the campaign, a secondary voltage pulse was applied using the same parameters as the second phase initial pulse. The initial and secondary pulses were applied in the absence of compound, and upon application of 1 μM and 10 μM test concentrations. […]
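Further: peak tail current of the secondary pulse compared with the same well before compound.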

human ether-à-go-go-related gene (hERG) potassium channel, sequence (Q12809 whole entry, looked up): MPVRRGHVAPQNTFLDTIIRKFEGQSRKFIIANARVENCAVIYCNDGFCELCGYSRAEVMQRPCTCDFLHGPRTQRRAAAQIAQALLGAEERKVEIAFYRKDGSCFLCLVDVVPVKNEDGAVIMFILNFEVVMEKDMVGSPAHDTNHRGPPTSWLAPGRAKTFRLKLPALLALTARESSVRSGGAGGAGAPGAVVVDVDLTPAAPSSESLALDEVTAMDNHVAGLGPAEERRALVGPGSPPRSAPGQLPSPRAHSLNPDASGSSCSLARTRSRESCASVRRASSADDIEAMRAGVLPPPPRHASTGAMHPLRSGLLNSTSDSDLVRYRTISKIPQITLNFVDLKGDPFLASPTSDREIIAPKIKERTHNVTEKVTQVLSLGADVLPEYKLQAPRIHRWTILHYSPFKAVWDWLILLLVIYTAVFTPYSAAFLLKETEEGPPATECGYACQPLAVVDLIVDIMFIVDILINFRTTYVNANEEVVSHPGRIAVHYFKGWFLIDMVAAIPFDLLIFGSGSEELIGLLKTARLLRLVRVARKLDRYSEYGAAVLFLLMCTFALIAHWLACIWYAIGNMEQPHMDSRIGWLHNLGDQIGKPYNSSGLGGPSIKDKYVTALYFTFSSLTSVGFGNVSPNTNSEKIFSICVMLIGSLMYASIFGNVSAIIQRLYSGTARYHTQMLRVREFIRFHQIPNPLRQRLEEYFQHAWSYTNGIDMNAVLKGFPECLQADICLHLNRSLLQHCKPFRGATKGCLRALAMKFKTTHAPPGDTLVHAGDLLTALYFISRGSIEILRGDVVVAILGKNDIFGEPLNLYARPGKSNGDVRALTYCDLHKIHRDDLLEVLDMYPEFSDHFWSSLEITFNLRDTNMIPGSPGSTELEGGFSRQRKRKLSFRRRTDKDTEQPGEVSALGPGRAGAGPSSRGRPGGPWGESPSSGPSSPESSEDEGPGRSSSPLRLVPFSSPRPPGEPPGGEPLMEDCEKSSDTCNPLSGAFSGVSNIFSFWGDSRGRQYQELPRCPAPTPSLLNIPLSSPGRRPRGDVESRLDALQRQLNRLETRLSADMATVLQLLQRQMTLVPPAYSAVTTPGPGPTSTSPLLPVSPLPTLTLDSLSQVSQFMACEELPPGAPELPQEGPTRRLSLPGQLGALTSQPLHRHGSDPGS

SMILES	hERG current change (%, negative = inhibition) at 10uM [%]
Cc1cc(Cl)ccc1OCCCC(=O)N1CCN(C(=O)c2ccco2)CC1	-74.5
O=C(COc1ccc(Cl)cc1)N1CCN(C(=O)c2cccc(F)c2)CC1	-58.5
C/C(Cl)=C/Cn1c(NCCN(C)C)nc2c1c(=O)n(C)c(=O)n2C	-26.9
Clc1ccc(CN2CCc3c([nH]c4ccccc34)C2)cc1Cl	-28.2
CC(=O)c1ccc(NC(=O)Nc2ccncc2)cc1	15.3
COc1cccc(OC)c1C(=O)NC(C)CCc1ccccc1 (stereo not shown)	-19.1
O=C(NCC(=O)N(CCc1ccccc1)C(C(=O)NC1CCCC1)c1cccnc1)c1ccco1 (stereo not shown)	-43.8
O=S(=O)(Nc1cc(F)ccc1F)c1cccc2nsnc12	11.6
COc1ccc(NC(=O)CCSc2ccc3ccccc3n2)cc1	-11.7
Cc1ccc(N(Cc2ccco2)C(=O)c2cccc(S(=O)(=O)N(C)C)c2)cc1	-21.5
Cc1ccccc1C(=O)c1cccn1CC(=O)NCC(C)c1ccccc1 (stereo not shown)	-20.3
O=C(C1CC1)N(CCN(Cc1ccccc1)C(=O)C1CC1)Cc1ccccc1	-28.9
O=C(COC(=O)COc1ccc2ccccc2c1)Nc1cc(C(F)(F)F)ccc1N1CCOCC1	7.69
CCOC(=O)c1cnc2c(Cl)cccc2c1NCCN1CCOCC1	-15.3
COc1cccc(CN(C)C(=O)CCNC(=O)c2ccc(Br)cc2)c1	0.786
Cc1ccccc1CN1CCC(n2nccc2NC(=O)CCOc2ccccc2)CC1	-44.9
O=C(NCc1ccccc1)C1CCN(S(=O)(=O)c2cc([N+](=O)[O-])ccc2Cl)CC1	-7.61
Cc1cccc(N2CC(C(=O)O)CC2=O)c1 (stereo not shown)	-15.2
CCN(c1ccccc1)S(=O)(=O)c1ccc(C(=O)N(CCN(C)C)c2nc3c(F)cc(F)cc3s2)cc1.Cl	-54.7
COc1cc2cc(CN(CCCN3CCOCC3)C(=O)Nc3ccc(F)cc3)c(=O)[nH]c2cc1OC	-33.2
O=C(Oc1ccc2ccccc2c1)c1cncc(Br)c1	-11.6

SMILES	hERG current change (%, negative = inhibition) at 10uM [%]
CCN(Cc1cnn(C)c1)Cc1nc(C(c2ccccc2)c2ccccc2)no1	-18.2
CCOC(=O)c1[nH]nc2c1C(=O)N(Cc1ccccc1)C2=O	6.13
COc1ccc(CNC(C)C2COc3ccccc3O2)c(OC)c1.O=C(O)C(=O)O (stereo not shown)	-63.2
COc1cc2c(cc1OC)CN(Cc1cc(=O)oc3cc(C)c(C)cc13)CC2	-37.6
COc1ccc(C(=O)N/C(=C\c2cn(S(=O)(=O)N(C)C)c3ccccc23)C(=O)NCCCn2ccnc2)cc1	1.07
Cc1ccc(-n2nc3c(=O)n(CC(=O)NCCc4ccc(Cl)cc4)nc(C)c3c2C)cc1	-10.2
Cc1ccc(N(CCC#N)C(=O)CSc2nnc3ccccn23)cc1	-8.44
O=C(Cc1ncn[nH]1)NCCc1ccccc1	-3.77
Cc1ccccc1NS(=O)(=O)c1cccc2nonc12	2.34
CCOc1cc(CNc2ccc(N(C)C)cc2)cc(Br)c1OCC(=O)NC(C)(C)C	-17
O=C(c1ccc(OC2CCN(CCO)CC2)cc1)N1CCCC1	18.1
O=S(=O)(c1ccc(Oc2ccc(S(=O)(=O)N3CCOCC3)cc2)cc1)N1CCOCC1	9.29
C=CCn1c(=O)c2ccccc2n2c(SCC(=O)NC)nnc12	-1.24
O=C1CCC/C(=N/NC(=O)c2sc3ccccc3c2Cl)C1	5.82
CCN(CC)CCNC(=S)Nc1ccc2nc(N3CCN(C)CC3)cc(C)c2c1	-1.04
COc1ccc(C(CNC(=O)c2ccc(C)c(S(=O)(=O)Nc3ccccc3OC)c2)N2CCCC2)cc1 (stereo not shown)	-66.2
Cc1ccc(Nc2nc(NCc3ccco3)c3ccccc3n2)cc1.Cl	16.9
Cc1ccc2c(CN3CCN(CCO)CC3)cc(=O)oc2c1C	-15.5
CCOC(=O)c1c(NC(=O)CN2CCN(C(=O)c3ccco3)CC2)sc(C)c1C	-8.41
COc1ccc(-c2noc(CCC(N)=O)n2)cc1OC	3.66
CCOC(=O)c1cnc2c(C)cc(C)cc2c1Nc1ccc(S(=O)(=O)Nc2ncccn2)cc1	-0.317

SMILES	hERG current change (%, negative = inhibition) at 10uM [%]
O=C(Nc1ccc(N2CCOCC2)c(Cl)c1)c1ccc2c(c1)OCCO2	-0.379
Cc1csc(NC(=O)c2nc(-c3ccccc3)n(-c3ccccc3)n2)n1	-79.2
COC(=O)CCCC(NC(=S)N1CC2C[C@@H](C1)Cn1c2cccc1=O)C(=O)OC (stereo partly shown)	8.56
CCOC(=O)Cn1nnnc1CN(Cc1ccccc1)Cc1cc2cc(CC)ccc2[nH]c1=O	-11.2
O=c1[nH]c2ccc(Br)cc2c(-c2ccccc2)c1CN1CCOCC1	-65.7
O=C1CC(N2CCN(c3ccc(F)cc3)CC2)C(=O)N1Cc1ccccc1 (stereo not shown)	-17.6
COc1cc(C(C)=O)ccc1OCC(O)CN1CCN(c2cc(C)cc(C)c2)CC1 (stereo not shown)	-56.2
COCCNC(=O)C1(C)C=CC2(CCCCC2)N1C(=O)c1ccccc1 (stereo not shown)	5.19
CCN(CC)N=Nc1cccc(NC(C)=O)c1	0.363
CCOC(=O)N1CCC(N2Cc3cccc(C(=O)Nc4c(C)cccc4CC)c3C2=O)CC1	-77.1
O=C(NCCCn1ccnc1)C(=O)Nc1ccccc1	11.8
Cc1ccc(C)c(N2CCN(C(=O)COc3cc(=O)n(C)c4ccccc34)CC2)c1	-32.3
COc1ccc(-c2cc(=O)oc3cc(OC(=O)C4CCCCC4)c(Cl)cc23)cc1	11.2
Cn1c(=O)c2c(n(C)c1=O)=NC1(CCCCC1)ON=2	-15.4
Nc1nc(CSC(=S)N2CCN(c3ccccc3)CC2)nc(Nc2ccc(F)cc2)n1	2.14
CCOc1ccc(N2CC(C(=O)N3CCc4ccccc4C3)CC2=O)cc1 (stereo not shown)	-75
COc1ccc(NC(=O)c2ccccc2C)cc1	14.9
CC(C)(C)c1cc(NC(=O)c2cccc([N+](=O)[O-])c2)no1	3.8
CN(C)c1ccc(CN2CC=C(c3ccc(F)cc3)CC2)cc1	-69.9
CCC(C)(C)c1ccc(OCCCC[n+]2ccccc2)c(C(C)(C)CC)c1.[Br-]	-67.2
CCOc1ccc(NC(=O)CN2CCN(C3c4ccccc4-c4ccccc43)CC2)cc1	-40.3

SMILES	hERG current change (%, negative = inhibition) at 10uM [%]
CC(C)N1CCc2c(sc(NC(=O)CCc3ccccc3)c2C(N)=O)C1.Cl	-57.2
CCOc1ccc(N2C(=O)CC(N3CCN(c4ccc([N+](=O)[O-])cc4)CC3)C2=O)cc1 (stereo not shown)	-28.3
Cn1c(=O)n(C)c2cc([N+](=O)[O-])c(N3CCN(CCO)CC3)cc21	24.9
COC(=O)c1sc(NC(=O)CSc2nnc(Cn3nnc4ccccc43)n2C)nc1C	23.9
CC(=O)c1ccc(S(=O)(=O)N2CCN(C(=O)c3ccc(-n4cncn4)c([N+](=O)[O-])c3)CC2)cc1	-19.7
O=C(CNC(=O)c1ccco1)NCC(=O)OCc1ccc(C(=O)Oc2ccc(Cl)cc2)cc1	9.73
CCCCC(=O)N1CCN(c2nc3ccc(Cl)cc3s2)CC1	-71.1
CSCCC(NC(=O)c1ccco1)C(=O)N1CCCCCCC1 (stereo not shown)	-4.39
O=C(NC(=S)Nc1ncccn1)c1ccccc1Cl	11.8
COc1cccc(OCc2cc(C(=O)NC(C)c3cnn(C)c3C)no2)c1 (stereo not shown)	-2.65
COc1ccc(-c2cc(N3C(=O)Nc4ccccc4N3O)n[nH]2)cc1OC	3.84
COc1ccc(-c2nn(C)c(=O)c3ccccc23)cc1NC(=O)Cn1nc(C)c2ccccc2c1=O	-57.5
COc1ccc(N(C(=O)COc2ccccc2)C2C=CS(=O)(=O)C2)cc1 (stereo not shown)	-1.57
O=C(NCCCN1CCCCC1)c1ccc2c(c1)NC(=O)c1ccccc1S2	-13.7
COc1ccc(OC)c(S(=O)(=O)N2CCC3(CC2)CC(=O)c2ccccc2O3)c1	-47.1
Cc1ccc(NC(=O)Cc2c[nH]c3ccccc23)cc1S(=O)(=O)N1CCCCCC1	14.1
CCCCn1c(N)c(N(CCC(C)C)C(=O)COC(=O)c2ccccc2)c(=O)[nH]c1=O	3.79
Cc1ccc(S(=O)(=O)N2CCN(C(=O)COC(=O)CCOc3ccccc3)CC2)c(C)c1	1.16
Cc1ccc(-c2nc(CSCC(=O)NCCCN3CCOCC3)c(C)o2)cc1	14.1
